Reference: PubChem BioAssay
Activity calls are given as the source filed them.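 The calls were made as follows, unless noted: active = inhibition at or above 50% at 10 µM; inactive = inhibition below 50%.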

Experiments:
[1] = inhibitors of TNFa-induced NFkB p65 translocation, primary screen, imaging, HUVEC, MLSMR starter and 10KST1 sets (AID 438;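 active = inhibition above 20% together with a positive visual image hit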;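 also: compound added about 3h40 before a 20 min TNFalpha stimulation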;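 as to inhibition: signal is the nuclear over cytoplasmic p65 intensity ratio per well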); settings: HUVEC TNFa-induced p65 nuclear translocation; cell count: measured here: nuclei count (cytotoxicity indicator), at 2.08 µM; inhibition: at 2 µM, stronger effect = higher value, 0% TNFa-plus-vehicle, 100% no-TNFa wells
[2] = inhibitors of mutant huntingtin aggregation, primary screen, imaging, exon1htt(103Q)mCFP cells, high-content imaging (AID 483;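 active = visual image review flags a hit and inhibition of aggregation exceeds 20%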;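 also: compound exposure lasted 3 days before fixation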;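 as to nuclei count: percent of the per-plate median nuclei count of sample wells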); settings: exon1htt(103Q)mCFP cell line, aggregate imaging, at 2 µM; inhibition of aggregation: stronger effect = higher value; nuclei count: measured here: cell count, toxicity
[3] = inhibitors of E-selectin induction by TNFa, primary screen, imaging, HUVEC, immunofluorescence, MLSMR starter and 10KST1 sets (AID 487;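 active = visually confirmed hit in the image check and inhibition above 20%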;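 as to inhibition: signal is fraction of cell area covered by stained E-selectin grains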;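 as to nuclei count: 100% = median nuclei count of all wells on the same plate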); settings: HUVEC TNFalpha-induced E-selectin immunofluorescence imaging, at 2 µM; inhibition: stronger effect = higher value; nuclei count: measured here: cell number, toxicity
[4] = target: Voltage-gated potassium channel subunit beta-2 (Rattus norvegicus) (UniProt P62483); experiment: KvBeta enzyme negative modulators, primary screen, biochemical, NADPH fluorescence (AID 622;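 active = fluorescence slope higher than the sample average by over 3 SD, cut at about -0.22 in these data, passing the limit was not always enough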;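 also: slope of raw intensity against log time taken from 70 to 1610 s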); settings: recombinant KvBeta, 4-cyanobenzaldehyde reduction, at 10 µM, stronger effect = higher value
[5] = target: Voltage-gated potassium channel subunit beta-2 (Rattus norvegicus) (UniProt P62483); experiment: KvBeta positive modulators, primary screen, biochemical, NADPH fluorescence (AID 623;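 active = NADPH fluorescence slope more negative than the mean of all samples by about 3 SD, 99.7% confidence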;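 also: fluorescence intensity change per second fitted from 20 to 320 s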); settings: Recombinant KvBeta, NADPH fluorescence decrease slope, 10 min; at 10 µM; stronger effect = lower value
[6] = target: Alpha-2C adrenergic receptor (Homo sapiens) (UniProt P18825); experiment: modulators of alpha2C/GIRK thallium flux, primary screen, cell-based, HEK293 alpha2C/GIRK1/2 (AID 624;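 active = fluorescence slope after compound addition differing from the mean of all screened samples at 99.7% confidence, in either direction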;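 also: slope of fluorescence ratio to pre-addition baseline per second over 15 to 24 s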); settings: thallium flux BTC fluorescence, at 10 µM, actives lie on both sides
[7] = inhibitors of Sendai virus-induced IRF3 signaling, primary screen, TLR/RLR signaling modifier project, cell-based, Sendai virus stimulus, luciferase, 10K MLSCN set (AID 602276); settings: HEK293 RL24 IRF3 luciferase reporter, at 10 µM, stronger effect = higher value;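 also: firefly luciferase from ISG56 promoter only with Renilla not read in this screen; 0% = Sendai virus plus DMSO and 100% = medium plus DMSO without virus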
[8] = inhibitors of poly I:C-induced TLR3 signaling, primary screen, cell-based, poly I:C stimulus, luciferase, 10K MLSCN set (AID 602277;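 active = inhibition of the reporter signal at or above 50%; inactive = inhibition below 50%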); settings: HEK293-TLR3 RL24 IRF3 luciferase reporter, at 10 µM, stronger effect = higher value

Sequence of Alpha-2C adrenergic receptor (Homo sapiens) (P18825 whole entry, looked up): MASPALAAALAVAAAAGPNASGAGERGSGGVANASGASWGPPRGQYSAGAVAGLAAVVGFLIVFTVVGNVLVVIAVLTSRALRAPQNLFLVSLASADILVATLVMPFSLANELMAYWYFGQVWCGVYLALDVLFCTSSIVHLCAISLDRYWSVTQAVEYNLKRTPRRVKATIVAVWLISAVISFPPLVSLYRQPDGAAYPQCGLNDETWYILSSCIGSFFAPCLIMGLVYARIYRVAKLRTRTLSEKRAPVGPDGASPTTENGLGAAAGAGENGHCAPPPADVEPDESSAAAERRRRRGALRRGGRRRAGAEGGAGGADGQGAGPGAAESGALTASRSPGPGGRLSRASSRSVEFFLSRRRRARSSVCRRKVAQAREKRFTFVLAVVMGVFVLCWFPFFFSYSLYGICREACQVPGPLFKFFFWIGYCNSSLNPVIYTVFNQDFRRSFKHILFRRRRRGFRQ
Sequence of Voltage-gated potassium channel subunit beta-2 (Rattus norvegicus) (P62483 whole entry, looked up): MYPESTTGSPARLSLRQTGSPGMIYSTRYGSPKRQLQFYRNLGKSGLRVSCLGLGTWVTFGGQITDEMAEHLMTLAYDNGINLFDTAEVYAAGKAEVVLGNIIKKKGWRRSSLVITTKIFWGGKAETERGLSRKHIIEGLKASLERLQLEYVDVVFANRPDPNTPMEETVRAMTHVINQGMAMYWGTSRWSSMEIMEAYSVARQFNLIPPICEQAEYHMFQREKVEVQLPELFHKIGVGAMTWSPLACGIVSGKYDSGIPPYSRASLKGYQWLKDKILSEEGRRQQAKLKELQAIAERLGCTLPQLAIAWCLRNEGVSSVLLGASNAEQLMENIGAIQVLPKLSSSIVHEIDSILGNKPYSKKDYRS

| SMILES | cell count [1] | inhibition [1] | inhibition of aggregation [2] | nuclei count [2] | inhibition [3] | nuclei count [3] | fluorescence slope [4] | NADPH fluorescence slope [5] | slope [6] | inhibition [7] | inhibition [8] |
| --- | --- | --- | --- | --- | --- | --- | --- | --- | --- | --- | --- |
| CC1CCCC(C)N1C(=O)CSc1nnc(-c2cccs2)o1 (stereo unspecified) | 400 | -14% (inactive) | -29.6% (inactive) | 114% | -9.9% (inactive) | 101% | -0.382 (inactive) | -5.4e-05 (inactive) | 0.0042 (inactive) | -27.4% (inactive) | -68% (inactive) |
| Cc1[nH]c(C(=O)N2CCCCC2)c(C)c1C(=O)NC1CCCCC1 | 425 | 0.5% (inactive) | 6.3% (inactive) | 97.4% | -49.8% (inactive) | 123% | -0.528 (inactive) | 2.6e-05 (inactive) | 0.00631 (inactive) | 5.02% (inactive) | 4.54% (inactive) |
| COc1cccc(C(=O)N2CCCC(c3nc(-c4cccs4)no3)C2)c1 (stereo unspecified) | 446 | -25.5% (inactive) | 19.7% (inactive) | 74.5% | 22.9% (inactive) | 95.9% | -0.467 (inactive) | -3.3e-05 (inactive) | 0.00563 (inactive) | 24.8% (inactive) | -19.2% (inactive) |
| COCCNC(=O)C(c1ccc(C)o1)N(Cc1ccc(F)cc1)C(=O)Cn1nnc2ccccc21 (stereo unspecified) | 591 | -8.1% (inactive) | -12.2% (inactive) | 121% | 12.3% (inactive) | 108% | -0.381 (inactive) | -7.3e-05 (inactive) | 0.00726 (inactive) | 9.7% (inactive) | 24.6% (inactive) |
| CCc1c(C(=O)N2CCOCC2)csc1C | 295 | -3.7% (inactive) | -15% (inactive) | 104% | -4.5% (inactive) | 104% | -0.409 (inactive) | -7.3e-05 (inactive) | 0.00413 (inactive) | -0.247% (inactive) | -13.5% (inactive) |
| CC(C)Cn1c(N)c(C(=O)NCc2cccs2)c2nc3ccccc3nc21 | 250 | -2.4% (inactive) | -3.1% (inactive) | 68.4% | -1.8% (inactive) | 97.2% | -0.474 (inactive) | 7.5e-06 (inactive) | 0.00389 (inactive) | 14.5% (inactive) | -0.686% (inactive) |
| Cc1cc(=O)oc2c1ccc1oc(/C(=N/O)c3ccccc3)c(C)c12 | 456 | -19% (inactive) | 34.1% (inactive) | 77.6% | 1.5% (inactive) | 110% | -0.357 (inactive) | -3.7e-05 (inactive) | 0.00542 (inactive) | 7.72% (inactive) | 13.6% (inactive) |
| Cc1ccc(-c2nnc3c4ccccc4c(C)nn23)cc1NC(=O)c1ccco1 | 641 | -11% (inactive) | 17.5% (inactive) | 102% | -106% (inactive) | 115% | -0.602 (inactive) | 2.3e-05 (inactive) | 0.00729 (inactive) | -0.847% (inactive) | -4.54% (inactive) |
| CCc1nc(C)c(C#N)c2cc(OC)c(OC)cc12 | 387 | -1.1% (inactive) | -2.1% (inactive) | 79.3% | -7.1% (inactive) | 97.7% | -0.446 (inactive) | -7.7e-05 (inactive) | 0.00607 (inactive) | 15.2% (inactive) | 21.3% (inactive) |
| COC(=O)CC1C(=O)NCCN1C(=O)NC1CCCCC1 (stereo unspecified) | 714 | -4.5% (inactive) | -18.8% (inactive) | 110% | -116% (inactive) | 110% | -0.559 (inactive) | -1.3e-05 (inactive) | 0.0059 (inactive) | -2.45% (inactive) | 2.41% (inactive) |
| CCOC(=O)CN1CC23C=CC(O2)C(C(=O)Nc2ccc(OC)cc2OC)C3C1=O (stereo unspecified) | 563 | 8% (inactive) | 8.7% (inactive) | 81.1% | -54% (inactive) | 116% | -0.574 (inactive) | -1.5e-05 (inactive) | 0.00618 (inactive) | 8.81% (inactive) | 32% (inactive) |
| COc1ccc(CCNC(=O)c2ccc(N3CCCC3=O)cc2)cc1OC | 472 | -19% (inactive) | 43.9% (active) | 62.2% | -26% (inactive) | 89.1% | -0.453 (inactive) | -0.000105 (inactive) | 0.00604 (inactive) | 8.09% (inactive) | 20.6% (inactive) |
| Cc1cc(Nc2ccc(C(=O)O)cc2)n2nc(C)nc2n1 | 822 | 3.9% (inactive) | 9.8% (inactive) | 109% | -13.7% (inactive) | 106% | -0.543 (inactive) | -1.5e-05 (inactive) | 0.00685 (inactive) | 7.19% (inactive) | 21% (inactive) |
| Cc1nc2ccc(S(=O)(=O)NC(C(=O)Nc3nccs3)C(C)C)cc2s1 (stereo unspecified) | 549 | -6.2% (inactive) | -4.4% (inactive) | 95.9% | -17.1% (inactive) | 120% | -0.589 (inactive) | -2.2e-05 (inactive) | 0.00646 (inactive) | 13.6% (inactive) | 30.5% (inactive) |
| CCN1CCN(c2ncnc3c2cnn3-c2ccc(C)cc2C)CC1 | 561 | 1.3% (inactive) | -28.5% (inactive) | 94.2% | 1.5% (inactive) | 112% | -0.538 (inactive) | -1.4e-05 (inactive) | 0.00772 (inactive) | 10.8% (inactive) | 18.9% (inactive) |
| O=C(NC1CCCCC1)n1c(=O)oc2ccc(Cl)cc21 | 666 | 13.9% (inactive) | -4.2% (inactive) | 103% | 23.4% (inactive) | 107% | -0.622 (inactive) | -3.6e-05 (inactive) | 0.00609 (inactive) | -1.88% (inactive) | -13.8% (inactive) |
| Cc1noc(C)c1CSc1nnc2n(-c3ccccc3)c(=O)c3ccccc3n12 | 342 | -4% (inactive) | 12.7% (inactive) | 85.8% | -27.6% (inactive) | 89.5% | -0.411 (inactive) | -1e-05 (inactive) | 0.00571 (inactive) | 7.36% (inactive) | 20.9% (inactive) |
| COc1cccc(-c2nnn(CC(=O)O)n2)c1 | 472 | -5.1% (inactive) | -19.3% (inactive) | 90.3% | -118% (inactive) | 233% | -0.468 (inactive) | 2.6e-06 (inactive) | 0.00693 (inactive) | 6.2% (inactive) | 43.8% (inactive) |
| COc1ccccc1C1CC(c2ccc(C)cc2)Nc2ncnn21 (stereo unspecified) | 332 | 0.7% (inactive) | -31.6% (inactive) | 109% | -37.9% (inactive) | 119% | -0.425 (inactive) | 4.9e-05 (inactive) | 0.00745 (inactive) | -7.75% (inactive) | -0.278% (inactive) |
| Cc1cc(C)c2[nH]c(=O)c(C(c3nnnn3Cc3ccc4c(c3)OCO4)N3CCC(C)CC3)cc2c1 (stereo unspecified) | 716 | -1.6% (inactive) | 2.1% (inactive) | 98.1% | 70% (inactive) | 73.2% | -0.428 (inactive) | 6.4e-06 (inactive) | 0.0051 (inactive) | -4.82% (inactive) | 18.2% (inactive) |
| CCOC(=O)CN(C(=O)CSc1nnc(-c2ccncc2)n1CCCN(C)C)c1ccccc1 | 570 | -11.3% (inactive) | 12.2% (inactive) | 89.1% | -14.2% (inactive) | 92.8% | -0.615 (inactive) | -1.7e-05 (inactive) | 0.00606 (inactive) | 14.2% (inactive) | 30.4% (inactive) |
| CCOC(=O)c1cc2sc(C)cc2n1C(C)C(=O)OCC (stereo unspecified) | 291 | 0.5% (inactive) | -7% (inactive) | 106% | -48.6% (inactive) | 123% | -0.607 (inactive) | -3.9e-05 (inactive) | 0.00348 (inactive) | 18.2% (inactive) | 20.3% (inactive) |
| CC1CCC(C(=O)NC(C(=O)NCCN2CCC(C)CC2)C(C)C)CC1 (stereo unspecified) | 256 | -3.9% (inactive) | -5.5% (inactive) | 71.9% | -24.9% (inactive) | 101% | -0.495 (inactive) | 8.5e-05 (inactive) | 0.00683 (inactive) | 19.4% (inactive) | 25.4% (inactive) |
| COc1ccccc1N1CCN(c2cc(=O)n(Cc3ccc(F)cc3)c(=O)[nH]2)CC1 | 503 | -2.8% (inactive) | 2% (inactive) | 44% | 11.7% (inactive) | 106% | -0.569 (inactive) | -3.7e-05 (inactive) | 0.00657 (inactive) | 17.1% (inactive) | 29.3% (inactive) |
| COc1cccc(CN2CCN(C(=O)c3ccco3)CC2)c1OC | 513 | 13.6% (inactive) | -4.9% (inactive) | 100% | -347% (inactive) | 128% | -0.595 (inactive) | 1.5e-05 (inactive) | 0.00742 (inactive) | 11.8% (inactive) | 8.85% (inactive) |
| Cc1cc(C)c(C)c(OCC(=O)NCC2CCCO2)c1 (stereo unspecified) | 371 | -13.5% (inactive) | -15% (inactive) | 97.1% | -65.1% (inactive) | 110% | -0.521 (inactive) | -3.4e-05 (inactive) | 0.0063 (inactive) | -5.32% (inactive) | 21% (inactive) |
